UGM FP inh: M. tuberculosis UGM enzyme inhibitors, primary screen, biochemical, fluorescence polarization, single point; UDP-galactopyranose mutase (Mycobacterium tuberculosis (strain ATCC 25618 / H37Rv)), …; purified UGM, fluorescence polarization probe displacement; inhibition, % at 10 µM; 0.06% of 320,000 active; in the data active = inhibition above about 10%, passing the limit was not always enough
RecA intein inh: Mtb RecA intein splicing inhibitors, primary screen, biochemical, fluorescence, HTS; Protein RecA (Mycobacterium tuberculosis (strain ATCC 25618 / H37Rv)), P9WHJ3; cell-free RecA intein splicing; inhibition, % (concentration not given with the values); 0.75% of 290,000 active; AID 2221, 2009; in the data active = inhibition above about 30%;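 note: 0% = vehicle wells and 100% = reference inhibitor control wells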
Target sequence (P9WHJ3 whole entry, looked up): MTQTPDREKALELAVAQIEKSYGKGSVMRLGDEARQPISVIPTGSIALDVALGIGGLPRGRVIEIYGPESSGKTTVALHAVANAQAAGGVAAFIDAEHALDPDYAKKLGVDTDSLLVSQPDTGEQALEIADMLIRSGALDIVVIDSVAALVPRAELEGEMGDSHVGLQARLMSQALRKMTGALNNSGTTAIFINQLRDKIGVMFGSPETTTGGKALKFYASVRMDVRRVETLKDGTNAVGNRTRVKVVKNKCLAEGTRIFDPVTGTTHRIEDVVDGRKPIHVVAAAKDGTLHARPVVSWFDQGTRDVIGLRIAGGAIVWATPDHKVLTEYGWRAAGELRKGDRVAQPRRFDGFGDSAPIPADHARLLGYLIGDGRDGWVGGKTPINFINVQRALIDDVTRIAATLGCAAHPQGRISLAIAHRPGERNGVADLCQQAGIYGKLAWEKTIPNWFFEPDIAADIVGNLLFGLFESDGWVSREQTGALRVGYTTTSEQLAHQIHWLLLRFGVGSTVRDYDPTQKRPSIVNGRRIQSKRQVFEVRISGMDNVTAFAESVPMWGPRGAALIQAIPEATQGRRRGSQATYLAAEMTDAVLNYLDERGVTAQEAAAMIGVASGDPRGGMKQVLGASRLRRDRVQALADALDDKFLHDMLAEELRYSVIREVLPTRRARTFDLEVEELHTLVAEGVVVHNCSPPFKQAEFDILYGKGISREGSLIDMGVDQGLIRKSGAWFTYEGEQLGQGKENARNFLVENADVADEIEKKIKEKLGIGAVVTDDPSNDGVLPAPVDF
Rv3671c protease: Rv3671c serine protease inhibitors, primary screen, biochemical, fluorescence polarization, M. tuberculosis H37Rv | inhibition, % at 5.96 µM | 0.048% of 320,000 active; in the data active = inhibition above about 38%;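 note: extracellular domain of Rv3671c used as enzyme; 0% = enzyme with DMSO and 100% = no enzyme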
Mtb betalactam: beta-lactam sensitization of Mtb H37Rv, H37Rv | inhibition, % at 25 µM | M. tuberculosis H37Rv growth with meropenem, percent inhibition | 0.27% of 330,000 active; call rule not given here;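 note: growth measured after seven days incubation then overnight dye step; 0% = bacteria only wells and 100% = bacteria with antibiotic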
GDH-TPI counter: GDH-TPI coupling enzyme inhibitors, primary screen, artefact control for M. tuberculosis FBA inhibitor project, biochemical, absorbance, full deck; GDH-TPI coupled enzyme counterscreen, NADH absorbance; inhibition, % at 4.8 µM; 1.2% of 360,000 active; in the data active = inhibition above about 30%;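 note: 0% = DMSO wells and 100% = wells lacking the enzyme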
Mtb FBA inh: Mtb FBA enzyme inhibitors, primary screen, biochemical, fluorescence, strain H37Rv. Fructose-bisphosphate aldolase (Mycobacterium tuberculosis (strain ATCC 25618 / H37Rv)), …. purified M. tuberculosis FBA, fluorescence read-out. inhibition, % at 1 µM. 2.3% of 360,000 active. AID 588726, 2011; in the data active = inhibition above about 27%;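 note: 0% = vehicle and 100% = reference inhibitor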
* marks the source's active call; other numbers are inactive results. Only some compounds are listed: those with a hit (about 4% of all), similar ones and a draw of the others.

What do the screens show for `COc1ccc(OCC(=O)N2CCN(S(=O)(=O)c3ccc4c(c3)OCCO4)CC2)cc1`?
GDH-TPI counter: 7; Mtb FBA inh: 1

What do the screens show for `CCCNC(=O)C1(C)CCN(CCOc2ccc(Cl)cc2)C1` (stereo unspecified)?
GDH-TPI counter: -7; Mtb FBA inh: -1

Results for Cc1nc2c(C)cccn2c(=O)c1NC(=O)c1ccco1 ?
UGM FP inh: -4; RecA intein inh: 0; Rv3671c protease: 1; Mtb betalactam: -10; GDH-TPI counter: 14; Mtb FBA inh: -1

Results for CCc1cccc2c(/C=N/NC(=O)c3cccc(S(=O)(=O)Nc4ccccc4Cl)c3)c[nH]c12 ?
UGM FP inh: 1; RecA intein inh: -1; Rv3671c protease: 11; Mtb betalactam: 47; GDH-TPI counter: 37*; Mtb FBA inh: 4

How did Cc1cc(=O)oc2cc(OCC(=O)NCCCn3ccnc3)ccc12 do in these assays?
UGM FP inh: 2; RecA intein inh: -2; Rv3671c protease: -8; Mtb betalactam: -6; GDH-TPI counter: 11; Mtb FBA inh: 17

What do the screens show for `COc1cccc(-c2cc(=O)c3cc(NC(C)=O)ccc3[nH]2)c1`?
UGM FP inh: 0; RecA intein inh: -5; Rv3671c protease: -4; Mtb betalactam: -7; GDH-TPI counter: 18; Mtb FBA inh: 115*

What do the screens show for `CC1CCN(C(=O)c2[nH]cnc2C(=O)Nc2ccon2)CC1`?
UGM FP inh: 0; Rv3671c protease: 3; Mtb betalactam: -2; GDH-TPI counter: -9; Mtb FBA inh: 4

How did Cc1cc(=O)oc2c3c(cc(OCC(=O)NCc4cccnc4)c12)OC(C)(C)CC3 do in these assays?
UGM FP inh: 5; RecA intein inh: -10; Rv3671c protease: -6; Mtb betalactam: 2; GDH-TPI counter: 22; Mtb FBA inh: active

How did Nc1cc(S(=O)(=O)O)cc2ccc(S(=O)(=O)O)cc12 do in these assays?
GDH-TPI counter: 1; Mtb FBA inh: 115*

How did Cc1cccc(Oc2ccc3c(c2)cc(C(=O)O)n3C)c1 do in these assays?
UGM FP inh: 1; RecA intein inh: 1; Rv3671c protease: 5; Mtb betalactam: 0; GDH-TPI counter: 6; Mtb FBA inh: 16

Results for O=c1[nH]c(/C=C\c2cccnc2)c([N+](=O)[O-])c(=O)[nH]1 ?
UGM FP inh: 0; RecA intein inh: 2; Rv3671c protease: 5; Mtb betalactam: -2; GDH-TPI counter: -4; Mtb FBA inh: 0

Results for CC(=O)N1N=C(c2ccc(C)cc2)CC1c1ccco1 (stereo unspecified) ?
UGM FP inh: 0; RecA intein inh: -2; Rv3671c protease: -8; Mtb betalactam: 3; GDH-TPI counter: 5; Mtb FBA inh: 4

What do the screens show for `O=C(/C=C/c1ccccc1)Nc1nc(-c2ccncc2)cs1`?
UGM FP inh: 0; Rv3671c protease: -76; Mtb betalactam: 2; GDH-TPI counter: 38*; Mtb FBA inh: 0

Results for O=c1c2ccccc2nc(/C=C/c2cccnc2)n1Cc1ccccc1 ?
RecA intein inh: 49*; GDH-TPI counter: 15; Mtb FBA inh: -1

Results for CCCOc1ccc(C2C(C#N)=C(N)Oc3nc[nH]c(=O)c32)cc1OC (stereo unspecified) ?
UGM FP inh: 3; RecA intein inh: 0; Rv3671c protease: 0; Mtb betalactam: 2; GDH-TPI counter: 2; Mtb FBA inh: 1

What do the screens show for `CCc1cc2c(COC(=O)c3cccc(S(C)(=O)=O)c3)cc(=O)oc2cc1O`?
UGM FP inh: -1; RecA intein inh: -2; Rv3671c protease: -7; Mtb betalactam: 3; GDH-TPI counter: 4; Mtb FBA inh: 14

What do the screens show for `Cc1cc(C)n(C(=O)c2cc3sccc3[nH]2)n1`?
UGM FP inh: -1; RecA intein inh: 3; Rv3671c protease: -5; Mtb betalactam: 1; GDH-TPI counter: 33*; Mtb FBA inh: 0

Results for Cc1ccc(/C=N/Nc2cccc(C(=O)O)c2)s1 ?
UGM FP inh: 0; RecA intein inh: -7; Rv3671c protease: 9; Mtb betalactam: -3; GDH-TPI counter: 16; Mtb FBA inh: -1

How did O=C(O)c1ccc(N/N=C/c2cccc3nccnc23)cc1 do in these assays?
UGM FP inh: 1; Rv3671c protease: 3; Mtb betalactam: 13; GDH-TPI counter: 46*; Mtb FBA inh: -4

Results for O=C(N/N=C/C=C/c1ccc([N+](=O)[O-])cc1)C1COc2ccccc2O1 (stereo unspecified) ?
UGM FP inh: 2; RecA intein inh: 1; Rv3671c protease: 0; Mtb betalactam: -1; GDH-TPI counter: 35*; Mtb FBA inh: 0

What do the screens show for `Nc1ccc2nc(-c3ccccc3)c(-c3ccccc3)nc2c1`?
UGM FP inh: -1; RecA intein inh: -207; Rv3671c protease: 3; Mtb betalactam: 5; GDH-TPI counter: 7; Mtb FBA inh: 2

Results for N#Cc1ccc(/C=N/NC(=S)Nc2ccc(S(=O)(=O)N3CCOCC3)cc2)cc1 ?
UGM FP inh: 0; RecA intein inh: 1; Rv3671c protease: -13; Mtb betalactam: -2; GDH-TPI counter: 40*; Mtb FBA inh: 0

Results for N#Cc1c(-c2ccccc2)cc2nc3ccccc3n2c1N ?
UGM FP inh: 1; RecA intein inh: -10; Rv3671c protease: -40; Mtb betalactam: 2; GDH-TPI counter: 23; Mtb FBA inh: 147*

What do the screens show for `Cc1cc(O)cc(O)c1/C=N/NC(=O)c1ccc2c(c1)OCCO2`?
GDH-TPI counter: 44*; Mtb FBA inh: 7

Results for Cc1nn2c(c1-c1ccccc1)NC1=C(C(=O)CCC1)C2c1ccccc1 (stereo unspecified) ?
UGM FP inh: 0; RecA intein inh: 0; Rv3671c protease: -5; Mtb betalactam: 20; GDH-TPI counter: 33*; Mtb FBA inh: 115*

What do the screens show for `CCOC(=O)c1sc(Nc2ccccc2)nc1C`?
UGM FP inh: 3; RecA intein inh: 0; Rv3671c protease: -15; Mtb betalactam: -2; GDH-TPI counter: 30; Mtb FBA inh: 2

What do the screens show for `O=c1[nH]cnc2sc3c(c12)CN(Cc1ccccc1)CC3`?
UGM FP inh: -2; RecA intein inh: -10; Rv3671c protease: 3; Mtb betalactam: 7; GDH-TPI counter: 23; Mtb FBA inh: 52*

How did CC(C)(C)S(=O)(=O)/C(C#N)=C/c1cccn1S(=O)(=O)c1ccccc1 do in these assays?
GDH-TPI counter: 29; Mtb FBA inh: -1

Results for CCOC(=O)c1c(-c2ccccc2)oc2ccc(O)cc12 ?
UGM FP inh: 1; RecA intein inh: -3; Rv3671c protease: -12; Mtb betalactam: 73; GDH-TPI counter: 7; Mtb FBA inh: 3

How did COc1cc(Cn2c3ccc(NC(=O)NCc4ccc(F)cc4)cc3c(=O)n2C)ccc1F do in these assays?
GDH-TPI counter: 9; Mtb FBA inh: 146*

Source: PubChem BioAssay (several laboratories)
